Assay outcomes from PubChem BioAssay.
PAX8 reporter – PAX8 transcriptional activity inhibition; RMG-I TPO-luciferase reporter, SteadyGlo, 24 h; inhibition, % at 12.6 µM; 360,000 compounds, 1.2% hits; AID 652154;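 active = mean replicate inhibition at least 60% with every replicate also reaching 60%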;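 also: luciferase light reporting Pax8 driven TPO promoter activity; plate controls were median of neutral control wells for no effect and mitoxantrone controls for full effect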
EWS-Fli block – blocks EWS/Fli oncoprotein-driven transcription | inhibition, % at 12.6 µM | 350,000 compounds, 0.67% hits | A673 NR0B1-luciferase reporter, viability-normalised;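 active = mean inhibition of at least 50% after viability correction, with every replicate also passing that limit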;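 also: firefly luciferase signal divided by Alamar Blue viability fluorescence both relative to DMSO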
KKLEB cytotox – CF airway cell cytotoxicity counter-screen; activity change (cytotoxicity), % at 5 µM; KKLEB CF airway cells viability, ATPlite luminescence, overnight; hits give low values; cells stimulated with P. aeruginosa culture filtrate; AID 602141; 360,000 compounds, 0.36% hits;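 active = corrected activity change at or below -50% at 5 µM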
CF NFkB inh – blocks PAF-induced NF-kB reporter in cystic fibrosis cells; KKLEB NF-kB-GFP reporter, GFP fluorescence overnight; inhibition, % at 5 µM; 360,000 compounds, 0.86% hits; AID 588850;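 active = at least 50% inhibition at 5 µM, scaled per plate between neutral and stimulator controls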;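 also: PAF is a Pseudomonas aeruginosa culture filtrate used as stimulus; plate controls were PAF-stimulated DMSO wells for no effect and unstimulated DMSO wells for full effect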
HIF-2a block – blocks HIF-2a reporter activity; 786-0 RCC cells HIF-2a reporter, luciferase luminescence, overnight; inhibition, % at 18.8 µM; 360,000 compounds, 0.72% hits;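 active = inhibition of the luminescence signal of 40% or more relative to plate controls, in a single-dose primary screen at 18.75 µM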
* hit, by the source's call; ? = inconclusive; / = no result shown; ! = repeats disagree. The list is not random: actives were taken first. Their share in the collection is about 2.1%.

SMILES	PAX8 reporter	EWS-Fli block	KKLEB cytotox	CF NFkB inh	HIF-2a block
COc1ccc2c3c(n(C)c2c1)[C@H](CO)N(S(C)(=O)=O)CC31CCN(CC2CC2)CC1	/	-2	/	/	/
C[C@H](CO)N1C[C@H](C)[C@H](CN(C)Cc2ccc3c(c2)OCO3)OCCCC[C@H](C)Oc2ccc(NC(=O)Nc3ccc(C(F)(F)F)cc3)cc2C1=O	108*	76*	/	/	/
COc1ccc(N(Cc2cc3cc(OC)ccc3[nH]c2=O)S(=O)(=O)c2ccc(NC(C)=O)cc2)cc1	91*	/	-101*	80*	11
COc1ccc(NC(=O)Nc2ccc3c(c2)C(=O)N([C@@H](C)CO)C[C@H](C)[C@@H](CN(C)Cc2ccc4c(c2)OCO4)OCCCC[C@@H](C)O3)cc1	-5	1	/	/	/
Cc1ccc(S(=O)(=O)/N=C2\C=C(Nc3cccc(C(=O)O)c3)C(=O)c3ccccc32)cc1	-44	-73	-33	98*	-3
CNC[C@@H]1OCCCC[C@H](C)Oc2ccc(NC(=O)Nc3cccc4ccccc34)cc2C(=O)N([C@@H](C)CO)C[C@H]1C	-12	10	/	/	/
COc1cc(NC(=S)NCc2ccc(S(N)(=O)=O)cc2)c(OC)cc1Cl	11	65*	2	-7	4
C[C@H]1CN([C@@H](C)CO)C(=O)Cc2cc(NC(=O)CCC(F)(F)F)ccc2O[C@H]1CN(C)S(=O)(=O)c1ccc(Cl)cc1	?	56*	-23	19	15
CCCc1nc2c(=O)n(C)c(=O)nc-2n(C)n1	104*	45	-39	97*	80*
C[C@@H]1CN([C@H](C)CO)S(=O)(=O)c2ccc(-c3cncnc3)cc2O[C@@H]1CN(C)C(=O)Cc1cccnc1	/	-11	/	/	/
COc1ccc(NC(=O)Nc2nnc(CC(=O)NCc3ccccc3)s2)cc1	-20	-1	1	-22	-9
C[C@@H]1CCCCO[C@H](CN(C)Cc2ccc3c(c2)OCO3)[C@@H](C)CN([C@@H](C)CO)C(=O)c2cc(NC(=O)Nc3ccc(C(F)(F)F)cc3)ccc2O1	101*	69*	/	/	/
CS(=O)(=O)N1CC(=O)N2[C@H](C1)[C@H](c1ccc(C#CCC3CCCC3)cc1)[C@@H]2CO	7	-13	/	/	/
O=C(C[C@@H]1CC[C@@H]2[C@H](COC[C@H](O)CN2Cc2ccc(F)cc2)O1)NCc1ccccc1Cl	53	-7	/	/	/
Cc1ccc(S(=O)(=O)/N=C2\C=C(NS(=O)(=O)c3ccccc3)C(=O)c3ccccc32)c(C)c1	14	-72	-6	78*	-5
C[C@H]1CN([C@@H](C)CO)C(=O)c2cc(C#CC3(O)CCCC3)cnc2O[C@@H]1CN(C)C(=O)C1CC1	/	7	/	/	/
O=C(/C=C/c1cccc([N+](=O)[O-])c1)c1ccco1	-29	58*	-6	3	7
O=C(c1c(F)c(F)c(F)c(F)c1F)N1CCN(c2cccc(C(F)(F)F)c2)CC1	67*	/	-4	3	20
OC[C@@H]1[C@@H](c2ccccc2)C(c2ccccc2)=NN1c1ccccc1	20	15	-3	-2	11
C[C@@H]1CN([C@@H](C)CO)S(=O)(=O)c2ccc(C#CC3CC3)cc2O[C@@H]1CN(C)C(=O)CN(C)C	/	6	/	/	/
CC(C)C[C@@H](CN1CCC[C@H]1CN1C(=O)C(=O)NC[C@@H]1Cc1ccccc1)N1C[C@H](Cc2ccccc2)N(CC2CCCCCC2)C(=O)C1=O	65*	17	/	/	-30
C[C@@H]1CC2[C@@H]3CC[C@H]4CC(=O)CC[C@]4(C)C3=CC[C@]2(C)[C@@]1(O)C(=O)CO (stereo partly specified)	-1	5	1	-15	-9
COc1ccc(S(=O)(=O)N(C)C[C@H]2OCCCC[C@@H](C)Oc3ccc(NS(=O)(=O)c4ccc(Cl)cc4)cc3C(=O)N([C@@H](C)CO)C[C@H]2C)cc1	69*	7	/	/	/
O=C(N/N=C/c1ccco1)c1cccc([N+](=O)[O-])c1	-15	-7	5	9	0
COC(=O)C1=C(C)N(Cc2cccc(C(F)(F)F)c2)C(=NCc2ccc(C(F)(F)F)cc2)NC1c1ccc(C(F)(F)F)cc1 (stereo unspecified)	77*	30	/	/	/
SMILES	PAX8 reporter	EWS-Fli block	KKLEB cytotox	CF NFkB inh	HIF-2a block
Cc1nnc(SCc2cnc(-c3ccc(C(C)C)cc3)s2)n1C	/	/	-65*	-8	-51
CC(C)NC(=O)[C@@]1(C)c2ccccc2C(=O)N(Cc2cc(C(F)(F)F)cc(C(F)(F)F)c2)[C@H]1c1ccc(CO)cc1	-23	4	/	/	/
C[C@@H]1CN([C@H](C)CO)C(=O)c2cc(NC(=O)Cc3ccccc3)ccc2O[C@@H](C)CCCCO[C@@H]1CN(C)Cc1ccc(C(F)(F)F)cc1	87*	-3	/	/	/
COc1cc(C(=O)NC(=S)N(C)Cc2ccccc2)cc(OC)c1OC	-3	13	-5	9	18
N#C[C@@H]1[C@H](c2ccccc2-c2ccc(F)cc2)[C@H](CO)N1C(=O)Cc1ccccc1	2	-2	/	/	/
COC(=O)CCC(=O)Nc1cc(Cl)cc(Cl)c1	70*	-3	1	0	4
C[C@@H]1CN([C@@H](C)CO)C(=O)c2cc(-c3ccc(F)cc3)cnc2O[C@@H]1CN(C)CC1CC1	/	1	/	/	/
Cc1ccc(S(=O)(=O)N(C)C[C@@H]2Oc3cc(C#Cc4ccncc4)ccc3S(=O)(=O)N([C@H](C)CO)C[C@H]2C)cc1	106*	46	/	/	/
CCCN1C[C@H](C)[C@H](OC)CN(C)C(=O)c2cc(NS(=O)(=O)c3cn(C)cn3)ccc2OC[C@@H]1C	0	-1	/	/	/
Cc1cccc(/C=C2\CCC(=C3SCCCS3)C2=O)c1	/	/	-64*	-15	8
CCC(=O)N1[C@@H](CO)[C@@H](c2ccccc2)C12CN(C(=O)c1ccc3c(c1)OCO3)C2	-5	8	/	/	/
Cc1cc(C(=O)CCl)c(C)n1CCc1ccccc1	32	75*	/	/	/
N#Cc1c(C#N)c(SSc2c(C#N)c(C#N)c(N)n2-c2ccccc2)n(-c2ccccc2)c1N	-24	51*	-89*	88*	7
Cc1noc(C)c1NC(=O)Nc1ccc2c(c1)C(=O)N([C@H](C)CO)C[C@@H](C)[C@H](CN(C)C(=O)Nc1ccc(C(F)(F)F)cc1)O2	/	-2	/	/	/
CCCCn1nnc(NC(=O)c2ccc(-c3ccccc3[N+](=O)[O-])o2)n1	-10	1	-10	4	-151
CCCOC(=O)c1[nH]c2c(c1C)C(=O)CC(c1ccc(OC)c(OC)c1)C2 (stereo unspecified)	24	4	-2	15	0
Cc1nn(-c2ccc3ccccc3c2)c(=O)c2ccccc12	-72	-45	-14	16	-171
Cc1c(NC(=O)c2ccc([N+](=O)[O-])o2)cccc1-c1nc2ncccc2o1	?	17	-31	96*	33
C[C@H](NC(=O)C[C@H]1CC[C@H](NC(=O)C2CC2)[C@@H](CO)O1)c1ccccc1	-3	2	/	/	/
C[C@@H]1CN([C@@H](C)CO)C(=O)Cc2cc(NC(=O)NC3CCCCC3)ccc2O[C@@H]1CN(C)Cc1ccc(-c2ccccc2)cc1	102*	6	/	/	/
C[C@H](CO)N1C[C@H](C)[C@H](CN(C)S(=O)(=O)c2ccccc2)OCCCC[C@H](C)Oc2ccc(NS(=O)(=O)c3ccc(Cl)cc3)cc2C1=O	84*	3	/	/	/
